Results on one sequence are retold here after article PMC7862700, “An all-to-all approach to the identification of sequence-specific readers for epigenetic DNA modifications on cytosine”.

Common to all, as to assay: DAPPL (digital affinity profiling via proximity ligation, sequencing); 10 mM Tris-HCl pH 7.5, 50 mM NaCl, 1 mM DTT, 4% glycerol, room temperature, 30 min; GST-TFs on glutathione beads, 16-mer random dsDNA library, 0.1% formaldehyde crosslink after washing; high values mean tight binding
In test [1] the target is T1, FEV (Homo sapiens, UniProt Q99581 1-238).
T1 sequence: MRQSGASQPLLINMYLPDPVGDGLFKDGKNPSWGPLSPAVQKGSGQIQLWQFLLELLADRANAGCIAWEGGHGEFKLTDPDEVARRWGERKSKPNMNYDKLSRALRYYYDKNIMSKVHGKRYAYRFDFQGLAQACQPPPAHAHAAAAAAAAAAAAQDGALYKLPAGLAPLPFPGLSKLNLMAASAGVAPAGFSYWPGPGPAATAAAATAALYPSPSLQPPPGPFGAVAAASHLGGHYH
To be noted: protein: recombinant; tags: N-terminal GST; dsDNA, one strand shown. The method in brief:
(§1)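 Human transcription factors fused to GST were expressed in yeast, captured on glutathione beads, given DNA barcodes and pooled with a GST-only negative control. Pools were incubated with 200 nmole of a 16-mer random double-stranded DNA library in Tris/NaCl/DTT/glycerol buffer at room temperature for 30 min. They were then washed, crosslinked with 0.1% formaldehyde, proximity-ligated (BsaI/T4 ligase, 1 h, 37 °C), PCR-amplified and sequenced on an Illumina NextSeq500. Binding signal is each 6-mer's read frequency for a factor divided by its frequency for the GST control.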

In test [2] the target is ETV5 (Homo sapiens, UniProt P41161 1-510). To be noted: protein: recombinant; tags: N-terminal GST; dsDNA, one strand shown. The method in brief:
as §1

Test [3] has as its target HSF1 (Homo sapiens, UniProt Q00613 1-529). To be noted: protein: recombinant; tags: N-terminal GST; chain copies: 3; dsDNA, one strand shown. The method in brief:
as §1

For test [4], the target named is T2, SPIC (Homo sapiens, UniProt Q8N5J4 1-248).
T2 sequence: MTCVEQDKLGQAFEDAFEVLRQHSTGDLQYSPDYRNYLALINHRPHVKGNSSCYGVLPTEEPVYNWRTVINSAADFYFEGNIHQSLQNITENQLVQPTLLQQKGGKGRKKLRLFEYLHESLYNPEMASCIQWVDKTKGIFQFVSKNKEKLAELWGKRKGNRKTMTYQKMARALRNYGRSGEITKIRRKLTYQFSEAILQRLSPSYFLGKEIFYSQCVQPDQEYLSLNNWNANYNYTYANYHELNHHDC
To be noted: protein: recombinant; tags: N-terminal GST; dsDNA, one strand shown. The method in brief: as §1

In test [5] the target is ELF4 (Homo sapiens, UniProt Q99607 1-663). To be noted: protein: recombinant; tags: N-terminal GST; dsDNA, one strand shown. The method in brief:
as §1

Test [6] deals with T3, ELK4 (Homo sapiens, UniProt P28324-2 1-405).
T3 sequence: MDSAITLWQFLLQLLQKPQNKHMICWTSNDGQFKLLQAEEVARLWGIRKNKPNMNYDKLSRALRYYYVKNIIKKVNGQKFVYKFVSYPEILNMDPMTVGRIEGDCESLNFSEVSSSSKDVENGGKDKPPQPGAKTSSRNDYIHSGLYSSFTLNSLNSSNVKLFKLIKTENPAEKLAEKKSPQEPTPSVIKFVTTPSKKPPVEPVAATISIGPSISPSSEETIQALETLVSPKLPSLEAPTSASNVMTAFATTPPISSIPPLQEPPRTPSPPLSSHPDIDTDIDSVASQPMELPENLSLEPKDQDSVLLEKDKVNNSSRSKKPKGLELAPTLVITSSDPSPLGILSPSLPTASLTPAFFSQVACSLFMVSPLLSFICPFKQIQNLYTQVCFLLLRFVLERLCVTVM
As to conditions: protein: recombinant; tags: N-terminal GST; dsDNA, one strand shown. In outline:
as §1

Test [7] has as its target T4, ETV2 (Homo sapiens, UniProt O00321 1-342).
T4 sequence: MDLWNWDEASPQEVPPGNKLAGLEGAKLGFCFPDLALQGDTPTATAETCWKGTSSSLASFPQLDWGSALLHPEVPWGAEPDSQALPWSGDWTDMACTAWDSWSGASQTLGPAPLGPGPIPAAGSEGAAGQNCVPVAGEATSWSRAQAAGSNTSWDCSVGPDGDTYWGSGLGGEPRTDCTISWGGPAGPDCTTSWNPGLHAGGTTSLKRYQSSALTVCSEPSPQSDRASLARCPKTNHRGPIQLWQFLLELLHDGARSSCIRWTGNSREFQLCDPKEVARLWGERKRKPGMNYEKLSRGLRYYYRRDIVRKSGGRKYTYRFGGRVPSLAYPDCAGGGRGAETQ
As to conditions: protein: recombinant; tags: N-terminal GST; dsDNA, one strand shown. In outline: as §1

The target in test [8] is T5, ELF3 (Homo sapiens, UniProt P78545 1-371).
T5 sequence: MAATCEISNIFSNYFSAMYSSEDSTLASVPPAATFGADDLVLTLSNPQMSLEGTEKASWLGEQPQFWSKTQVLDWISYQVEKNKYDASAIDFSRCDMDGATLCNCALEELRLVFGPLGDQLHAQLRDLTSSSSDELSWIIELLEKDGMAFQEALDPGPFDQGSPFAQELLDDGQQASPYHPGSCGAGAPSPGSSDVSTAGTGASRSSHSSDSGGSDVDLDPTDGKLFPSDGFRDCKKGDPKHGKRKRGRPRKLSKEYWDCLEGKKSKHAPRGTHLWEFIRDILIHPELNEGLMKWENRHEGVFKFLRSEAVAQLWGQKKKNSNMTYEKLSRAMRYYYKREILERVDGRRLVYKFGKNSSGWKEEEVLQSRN
To be noted: protein: recombinant; tags: N-terminal GST; dsDNA, one strand shown. In outline:
as §1

The target of test [9] is CRX (Homo sapiens, UniProt O43186 1-299). As to conditions: protein: recombinant; tags: N-terminal GST; dsDNA, one strand shown. In outline: as §1
Chain of CRX (O43186 whole entry): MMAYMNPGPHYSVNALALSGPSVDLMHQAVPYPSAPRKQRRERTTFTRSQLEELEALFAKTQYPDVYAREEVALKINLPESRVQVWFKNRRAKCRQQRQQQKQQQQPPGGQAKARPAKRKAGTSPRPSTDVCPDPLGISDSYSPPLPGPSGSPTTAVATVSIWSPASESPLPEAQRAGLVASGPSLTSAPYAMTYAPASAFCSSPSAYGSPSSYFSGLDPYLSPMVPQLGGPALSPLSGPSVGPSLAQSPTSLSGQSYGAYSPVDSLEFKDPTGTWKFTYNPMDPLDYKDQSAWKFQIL
Test [10] concerns the target ETV1 (Homo sapiens, UniProt P50549 1-477). As to conditions: protein: recombinant; tags: N-terminal GST; dsDNA, one strand shown. The method in brief:
as §1

Test [11] has as its target T6, ERF (Homo sapiens, UniProt P50548 1-548).
T6 sequence: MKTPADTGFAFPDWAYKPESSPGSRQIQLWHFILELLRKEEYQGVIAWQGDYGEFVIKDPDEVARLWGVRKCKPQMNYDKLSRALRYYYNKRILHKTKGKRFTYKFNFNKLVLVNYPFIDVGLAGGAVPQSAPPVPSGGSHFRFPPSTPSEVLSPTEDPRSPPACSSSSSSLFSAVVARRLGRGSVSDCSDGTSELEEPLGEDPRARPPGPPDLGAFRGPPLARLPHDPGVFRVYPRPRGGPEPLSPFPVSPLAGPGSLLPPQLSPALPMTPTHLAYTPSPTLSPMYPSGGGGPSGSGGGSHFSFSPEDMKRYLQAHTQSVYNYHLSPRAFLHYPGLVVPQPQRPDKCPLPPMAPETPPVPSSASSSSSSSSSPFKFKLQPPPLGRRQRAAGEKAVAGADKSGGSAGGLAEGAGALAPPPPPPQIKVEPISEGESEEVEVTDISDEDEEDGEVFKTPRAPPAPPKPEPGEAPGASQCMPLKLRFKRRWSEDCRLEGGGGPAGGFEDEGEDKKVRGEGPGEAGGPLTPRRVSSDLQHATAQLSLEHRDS
As to conditions: protein: recombinant; tags: N-terminal GST; dsDNA, one strand shown. The method in brief:
as §1

Test [12] concerns the target T7, ETV3L (Homo sapiens, UniProt Q6ZN32 1-361).
T7 sequence: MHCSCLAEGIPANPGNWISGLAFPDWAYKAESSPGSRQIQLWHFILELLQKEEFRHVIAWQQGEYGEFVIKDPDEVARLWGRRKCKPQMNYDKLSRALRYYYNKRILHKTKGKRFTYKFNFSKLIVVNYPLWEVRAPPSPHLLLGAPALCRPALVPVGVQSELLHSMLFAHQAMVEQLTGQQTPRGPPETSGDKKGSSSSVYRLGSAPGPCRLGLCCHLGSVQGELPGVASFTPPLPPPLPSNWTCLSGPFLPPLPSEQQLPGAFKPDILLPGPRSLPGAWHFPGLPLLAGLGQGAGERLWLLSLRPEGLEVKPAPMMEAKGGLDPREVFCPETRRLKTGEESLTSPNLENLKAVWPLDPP
As to conditions: protein: recombinant; tags: N-terminal GST; dsDNA, one strand shown. In outline:
as §1

Test [13] addresses T8, ETS2 (Homo sapiens, UniProt P15036 1-469).
T8 sequence: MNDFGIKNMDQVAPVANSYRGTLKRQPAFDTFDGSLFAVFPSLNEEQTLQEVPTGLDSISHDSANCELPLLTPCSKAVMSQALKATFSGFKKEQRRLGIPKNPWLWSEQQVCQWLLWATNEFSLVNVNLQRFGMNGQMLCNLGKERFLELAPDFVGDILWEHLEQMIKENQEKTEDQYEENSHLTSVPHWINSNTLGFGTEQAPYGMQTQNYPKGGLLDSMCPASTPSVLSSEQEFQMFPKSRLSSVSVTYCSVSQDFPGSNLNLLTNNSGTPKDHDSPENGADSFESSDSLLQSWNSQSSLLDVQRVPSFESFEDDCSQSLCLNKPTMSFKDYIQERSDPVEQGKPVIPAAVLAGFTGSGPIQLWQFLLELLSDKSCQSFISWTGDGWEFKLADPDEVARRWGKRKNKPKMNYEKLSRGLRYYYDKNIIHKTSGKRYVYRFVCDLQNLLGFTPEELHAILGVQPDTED
To be noted: protein: recombinant; tags: N-terminal GST; dsDNA, one strand shown. In outline: as §1

Test [14] deals with T9, SPDEF (Homo sapiens, UniProt O95238 1-335).
T9 sequence: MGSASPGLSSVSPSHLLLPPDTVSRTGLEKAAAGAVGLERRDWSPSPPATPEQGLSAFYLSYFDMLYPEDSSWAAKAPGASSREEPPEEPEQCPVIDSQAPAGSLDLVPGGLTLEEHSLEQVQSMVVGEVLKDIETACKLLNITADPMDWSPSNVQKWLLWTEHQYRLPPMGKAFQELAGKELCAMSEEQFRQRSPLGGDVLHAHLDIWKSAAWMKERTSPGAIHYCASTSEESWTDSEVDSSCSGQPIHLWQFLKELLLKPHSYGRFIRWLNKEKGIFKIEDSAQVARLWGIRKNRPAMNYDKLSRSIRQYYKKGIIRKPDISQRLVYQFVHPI
As to conditions: protein: recombinant; tags: N-terminal GST; dsDNA, one strand shown. In outline: as §1

Test [15] has as its target T10, ETV7 (Homo sapiens, UniProt Q9Y603 1-341).
T10 sequence: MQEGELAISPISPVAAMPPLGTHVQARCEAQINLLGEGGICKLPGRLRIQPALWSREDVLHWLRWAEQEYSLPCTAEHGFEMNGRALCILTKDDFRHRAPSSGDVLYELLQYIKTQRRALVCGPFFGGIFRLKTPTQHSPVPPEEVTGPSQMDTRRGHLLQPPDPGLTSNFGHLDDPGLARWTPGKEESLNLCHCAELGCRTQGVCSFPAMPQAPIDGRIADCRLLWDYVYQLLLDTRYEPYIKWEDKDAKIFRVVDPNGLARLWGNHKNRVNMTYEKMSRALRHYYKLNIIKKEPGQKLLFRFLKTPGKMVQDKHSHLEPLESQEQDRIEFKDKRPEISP
As to conditions: protein: recombinant; tags: N-terminal GST; dsDNA, one strand shown. In outline: as §1

Test [16] concerns the target T11, ELF5 (Homo sapiens, UniProt Q9UKW6-2 1-255).
T11 sequence: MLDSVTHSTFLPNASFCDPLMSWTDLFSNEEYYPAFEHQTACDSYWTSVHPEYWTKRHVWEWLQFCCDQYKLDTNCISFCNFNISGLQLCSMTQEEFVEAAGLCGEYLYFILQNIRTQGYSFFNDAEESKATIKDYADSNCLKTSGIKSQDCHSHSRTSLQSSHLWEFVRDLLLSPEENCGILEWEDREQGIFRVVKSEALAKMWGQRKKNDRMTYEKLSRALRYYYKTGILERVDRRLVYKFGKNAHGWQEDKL
To be noted: protein: recombinant; tags: N-terminal GST; dsDNA, one strand shown. The method in brief: as §1

Test [17] addresses T12, ETV3 (Homo sapiens, UniProt P41162-2 1-143).
T12 sequence: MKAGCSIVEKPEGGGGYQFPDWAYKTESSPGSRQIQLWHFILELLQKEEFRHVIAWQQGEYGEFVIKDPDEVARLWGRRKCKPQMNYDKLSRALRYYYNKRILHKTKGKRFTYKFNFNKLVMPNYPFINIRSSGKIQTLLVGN
To be noted: protein: recombinant; tags: N-terminal GST; dsDNA, one strand shown. The method in brief: as §1

For test [18], the target named is ETV6 (Homo sapiens, UniProt P41212 1-452). To be noted: protein: recombinant; tags: N-terminal GST; dsDNA, one strand shown. The method in brief: as §1
Chain of ETV6 (P41212 whole entry): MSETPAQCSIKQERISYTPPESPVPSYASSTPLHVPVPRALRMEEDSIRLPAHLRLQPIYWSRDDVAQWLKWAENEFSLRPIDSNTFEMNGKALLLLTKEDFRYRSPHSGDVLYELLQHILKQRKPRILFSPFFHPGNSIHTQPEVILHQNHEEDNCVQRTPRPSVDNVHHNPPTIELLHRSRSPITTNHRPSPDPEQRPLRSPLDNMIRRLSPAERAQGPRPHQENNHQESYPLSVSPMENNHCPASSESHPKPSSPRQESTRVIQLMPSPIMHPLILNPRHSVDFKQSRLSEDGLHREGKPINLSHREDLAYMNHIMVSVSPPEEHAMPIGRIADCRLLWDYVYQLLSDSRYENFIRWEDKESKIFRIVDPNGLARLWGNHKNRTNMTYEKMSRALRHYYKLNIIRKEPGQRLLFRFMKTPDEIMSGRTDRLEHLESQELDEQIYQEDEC

Chain of ETV5 (P41161 whole entry): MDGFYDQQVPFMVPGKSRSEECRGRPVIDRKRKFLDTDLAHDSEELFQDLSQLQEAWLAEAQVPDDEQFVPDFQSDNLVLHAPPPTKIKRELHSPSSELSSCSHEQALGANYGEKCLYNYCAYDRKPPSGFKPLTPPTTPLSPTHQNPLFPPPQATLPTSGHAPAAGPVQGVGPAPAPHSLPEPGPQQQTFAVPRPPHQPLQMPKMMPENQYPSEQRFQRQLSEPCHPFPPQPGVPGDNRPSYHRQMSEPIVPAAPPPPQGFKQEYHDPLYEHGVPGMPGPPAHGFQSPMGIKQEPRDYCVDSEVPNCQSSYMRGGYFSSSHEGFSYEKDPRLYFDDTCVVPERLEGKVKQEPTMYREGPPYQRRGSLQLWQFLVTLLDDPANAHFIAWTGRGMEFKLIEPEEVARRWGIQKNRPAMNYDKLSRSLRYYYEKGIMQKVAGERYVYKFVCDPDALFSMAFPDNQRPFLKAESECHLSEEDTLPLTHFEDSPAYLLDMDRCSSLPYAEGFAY
Chain of HSF1 (Q00613 whole entry): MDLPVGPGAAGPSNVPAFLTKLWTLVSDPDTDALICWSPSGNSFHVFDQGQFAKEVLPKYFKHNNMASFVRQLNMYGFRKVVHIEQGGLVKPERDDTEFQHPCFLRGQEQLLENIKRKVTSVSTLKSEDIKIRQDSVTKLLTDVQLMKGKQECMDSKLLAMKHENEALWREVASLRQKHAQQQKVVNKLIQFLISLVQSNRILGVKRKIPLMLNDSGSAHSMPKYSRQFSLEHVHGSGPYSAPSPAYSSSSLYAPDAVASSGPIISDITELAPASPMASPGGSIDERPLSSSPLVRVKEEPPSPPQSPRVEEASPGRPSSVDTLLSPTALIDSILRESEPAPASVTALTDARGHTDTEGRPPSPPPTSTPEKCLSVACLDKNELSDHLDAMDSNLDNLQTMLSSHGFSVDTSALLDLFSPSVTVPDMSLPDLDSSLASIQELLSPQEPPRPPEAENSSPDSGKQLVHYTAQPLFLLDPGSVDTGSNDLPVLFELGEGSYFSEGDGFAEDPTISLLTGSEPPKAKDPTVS
Chain of ETV1 (P50549 whole entry): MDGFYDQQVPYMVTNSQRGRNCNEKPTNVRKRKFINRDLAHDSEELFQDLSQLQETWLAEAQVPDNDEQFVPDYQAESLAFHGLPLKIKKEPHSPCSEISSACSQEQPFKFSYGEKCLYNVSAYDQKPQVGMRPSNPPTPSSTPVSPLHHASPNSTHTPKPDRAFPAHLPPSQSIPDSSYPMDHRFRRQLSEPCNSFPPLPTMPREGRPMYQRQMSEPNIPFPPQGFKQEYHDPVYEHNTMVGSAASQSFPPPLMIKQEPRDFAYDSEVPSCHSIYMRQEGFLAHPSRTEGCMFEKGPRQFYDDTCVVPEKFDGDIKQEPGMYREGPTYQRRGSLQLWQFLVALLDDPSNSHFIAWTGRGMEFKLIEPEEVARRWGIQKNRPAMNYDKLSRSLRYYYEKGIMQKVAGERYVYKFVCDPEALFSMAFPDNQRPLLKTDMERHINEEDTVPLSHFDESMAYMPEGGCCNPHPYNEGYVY
Chain of ELF4 (Q99607 whole entry): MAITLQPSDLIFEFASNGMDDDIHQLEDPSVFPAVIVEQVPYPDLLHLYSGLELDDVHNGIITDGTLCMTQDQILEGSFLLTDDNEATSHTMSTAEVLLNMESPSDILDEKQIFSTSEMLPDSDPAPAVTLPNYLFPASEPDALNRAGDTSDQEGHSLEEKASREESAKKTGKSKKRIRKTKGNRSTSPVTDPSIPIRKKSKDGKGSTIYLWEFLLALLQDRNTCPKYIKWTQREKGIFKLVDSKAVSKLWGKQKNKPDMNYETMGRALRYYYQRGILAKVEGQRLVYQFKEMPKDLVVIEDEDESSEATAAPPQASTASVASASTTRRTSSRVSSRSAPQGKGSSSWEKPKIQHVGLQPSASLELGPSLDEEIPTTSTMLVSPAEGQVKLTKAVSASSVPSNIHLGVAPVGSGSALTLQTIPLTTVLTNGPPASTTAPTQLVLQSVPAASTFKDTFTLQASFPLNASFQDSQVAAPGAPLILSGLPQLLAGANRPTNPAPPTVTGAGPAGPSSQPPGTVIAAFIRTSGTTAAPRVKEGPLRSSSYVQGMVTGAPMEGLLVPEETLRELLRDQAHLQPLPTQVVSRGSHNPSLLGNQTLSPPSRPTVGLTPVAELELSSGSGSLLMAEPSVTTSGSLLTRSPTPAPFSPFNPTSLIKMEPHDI

ATGCTT: the binding signal in test [1] was 1.2 fold enrichment (6-mer frequency, TF over GST control); in [2] it was 1.29 fold enrichment (6-mer frequency, TF over GST control); in test [3], 1.23 fold enrichment (6-mer frequency, TF over GST control); in test [4] it was 1.6 fold enrichment (6-mer frequency, TF over GST control); in test [5] it was 1.3 fold enrichment (6-mer frequency, TF over GST control); in test [6], 1.45 fold enrichment (6-mer frequency, TF over GST control). For the same sequence, the binding signal in test [7] was 1.29 fold enrichment (6-mer frequency, TF over GST control); in [8], 1.35 fold enrichment (6-mer frequency, TF over GST control); in test [9] it was 1.24 fold enrichment (6-mer frequency, TF over GST control); in test [10] it was 1.3 fold enrichment (6-mer frequency, TF over GST control); in [11], 1.27 fold enrichment (6-mer frequency, TF over GST control); in [12], 1.36 fold enrichment (6-mer frequency, TF over GST control). Besides, the binding signal in [13] is 1.28 fold enrichment (6-mer frequency, TF over GST control); in [14], 1.32 fold enrichment (6-mer frequency, TF over GST control); in test [15], 1.33 fold enrichment (6-mer frequency, TF over GST control); in [16], 1.38 fold enrichment (6-mer frequency, TF over GST control); in [17], 1.31 fold enrichment (6-mer frequency, TF over GST control); in [18], 1.3 fold enrichment (6-mer frequency, TF over GST control).
